The values below come from PubChem BioAssay (NCATS).

Inconclusive results are not listed. Active and inactive are the calls of the source. Unless noted, calls come from the whole dose curve; as a rule, active = well fitted curve in the direction sought with a large enough effect; inconclusive = small, poorly fitted or top-dose-only effect, or another doubt; inactive = no such curve, though single readings can be large; an effect the other way counts as inactive or inconclusive.

Test [1] is described as follows: qHTS for differential inhibitors of proliferation of Plasmodium falciparum line Dd2 (AID 1882). Note: nearly all actives have a fitted effect of over 65% in size. Note: potency is the fitted concentration of half-maximal effect. Conditions: Potency: Plasmodium falciparum Dd2 proliferation inhibition. A digest of the protocol: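 Dd2-infected erythrocytes (0.3% parasitemia, 2.5% hematocrit final) incubated with compound 72 h at 37 C, 5% CO2; lysed with saponin/Triton buffer containing SYBR Green I, incubated overnight in the dark, then read by fluorescence (485/535 nm). Normalized to 0.29 uM artemisinin and DMSO.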
Background: In qHTS, concentration-response curves come from the screen itself.

A short description of test [2]: qHTS for differential inhibitors of proliferation of Plasmodium falciparum line W2 (AID 1883).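 Note: parasites grown with compound for 72 h before lysis and staining.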 Note: potency is the fitted concentration of half-maximal effect. Conditions: Potency: Plasmodium falciparum W2 proliferation inhibition.
Test [3] in a line: qHTS for differential inhibitors of proliferation of Plasmodium falciparum line HB3 (AID 1886).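 Note: parasites grown with compound for 72 h before SYBR Green readout.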 Note: potency is the fitted concentration of half-maximal effect. Conditions: Potency: Plasmodium falciparum HB3 proliferation inhibition.
A short description of test [4]: qHTS Assay for Modulators of Human Peripheral Myelin Protein 22 (PMP22) Expression/Activity (AID 1967; active = well fitted curve in the direction sought with a large enough effect in the signal ratio; the % refers to the signal ratio). An outline of the steps:
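MSC80 mouse Schwann cells stably carrying Pmp22 promoter–green click beetle luciferase plus EF-alpha–red luciferase control were dosed for 24h at 37 °C. Dual-colour luminescence was filter-overlap corrected; %Activity came from green/red ratio versus untreated cells.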

Test [5] has as its target ATP-dependent DNA helicase Q1 (Homo sapiens) (UniProt P46063). Put plainly: qHTS Validation Assay for Inhibitors of RecQ-Like Dna Helicase 1 (RECQ1) (AID 2353). An outline of the steps:
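50 nM RECQ1T1 preincubated 15 min with compound in Tris pH 8.0 buffer with MgCl2, DTT, Tween-20 and 2.5 ug/ml poly(dI-dC); started with 200 nM TAMRA/BHQ-2 forked duplex and 2 mM ATP. Unwinding read as fluorescence (525/598 nm), two reads 2 h apart.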

Test [6] in a line: Cytometric Cell-Based qHTS for Inhibitors of the mTORC1 Signaling Pathway in MEF (Tsc2-/-, p53-/-) Cells (AID 2660).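 Note: percent of cells above a phospho-rpS6 to PI ratio cutoff in each well; series mostly up to about 38 µM.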 A digest of the protocol: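 Immunofluorescence qHTS of rpS6 Ser235/236 phosphorylation: MEFs (Tsc2-/-, p53-/-) treated 24 h, 37 C, in DMEM + 10% FBS. Alexa-488 signal normalized to PI count, referenced to rapamycin (7.5 nM) and DMSO; PI cell number recorded for viability.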

Test [7] can be described thus: High Content Imaging Cell-Based qHTS for Inhibitors of the mTORC1 Signaling Pathway in MEF (Tsc2-/-, p53-/-) Cells (AID 2666). An outline of the steps: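 Phospho-rpS6 (Ser235/236) immunofluorescence, normalized and scored as % positive cells using rapamycin and DMSO controls, was read in empty-vector Tsc2-/-, p53-/- MEFs after 24 h compound exposure at 37 C; propidium iodide counted cells.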

Test [8] can be described thus: High Content Imaging Cell-Based qHTS for Inhibitors of the mTORC1 Signaling Pathway in MEF Cells (AID 2667).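 Note: Tsc2-/- p53-/- MEFs stably re-expressing wild-type Tsc2 exposed 24 h; series mostly up to about 38 µM.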 A digest of the protocol:
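WT MEFs (Tsc2-/-, p53-/- re-expressing Tsc2), in DMEM + 10% FBS, were treated with compound for 24 h at 37 C. Cells were then fixed and stained for phospho-rpS6 Ser235/236 with propidium iodide as cell count. Values are % positive cells, with thresholds set against rapamycin-treated cells.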

Test [9] in a line: Cytometry Cell-Based qHTS for Inhibitors of the mTORC1 Signaling Pathway in MEF cells (AID 2668).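 Note: Tsc2-/- p53-/- mouse embryonic fibroblasts stably re-expressing wild-type Tsc2; percent cells positive for phospho-rpS6 Ser235/236 relative to propidium iodide stain; series mostly up to about 38 µM.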 An outline of the steps:
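WT MEFs (Tsc2-/-, p53-/- stably re-expressing WT Tsc2) in DMEM + 10% FBS received compounds 24 hrs after plating, for 24 hrs at 37 degree Celsius. Fixed cells stained with Alexa-488 anti-phospho-rpS6 Ser235/236 and propidium iodide; laser-scanning cytometry read-out.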

The target in test [10] is Ubiquitin carboxyl-terminal hydrolase 2 (Homo sapiens) (UniProt O75604). Put plainly: qHTS Validation Assay for Inhibitors of Ubiquitin-specific Protease USP2a Using CHOP2 as the Reporter (AID 463106). An outline of the steps:
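USP2 core (10 nM final) was preincubated with compound 30 min at RT in pH 8.0 Tris/CaCl2/beta-ME/CHAPS buffer. Ub-CHOP2 and reporter substrate (25 nM final each) were then added, with fluorescence (Ex 485/Em 531) read after 60 min. Data were normalized to NEM full inhibition and fitted to concentration-response curves.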

The target in test [11] is DNA polymerase III PolC-type (Bacillus subtilis (strain 168)) (UniProt P13267). The experiment in a line: qHTS Validation Assay for the Inhibitors of DNA Replication in Gram-Positive Bacteria (AID 485295).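 Note: PicoGreen fluorescence of double-stranded DNA made on primed circular M13 template; series mostly up to about 57 µM.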 A digest of the protocol: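 Reconstituted B. subtilis holoenzyme (Pol III, beta clamp, SSB, primase) was preincubated with compound at room temperature, then given single-stranded circular M13Gori plus dNTPs and NTPs. EDTA-containing PicoGreen stopped the reaction, and dsDNA product was read by fluorescence.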
Chain of DNA polymerase III PolC-type (Bacillus subtilis (strain 168)) (P13267 whole entry, looked up): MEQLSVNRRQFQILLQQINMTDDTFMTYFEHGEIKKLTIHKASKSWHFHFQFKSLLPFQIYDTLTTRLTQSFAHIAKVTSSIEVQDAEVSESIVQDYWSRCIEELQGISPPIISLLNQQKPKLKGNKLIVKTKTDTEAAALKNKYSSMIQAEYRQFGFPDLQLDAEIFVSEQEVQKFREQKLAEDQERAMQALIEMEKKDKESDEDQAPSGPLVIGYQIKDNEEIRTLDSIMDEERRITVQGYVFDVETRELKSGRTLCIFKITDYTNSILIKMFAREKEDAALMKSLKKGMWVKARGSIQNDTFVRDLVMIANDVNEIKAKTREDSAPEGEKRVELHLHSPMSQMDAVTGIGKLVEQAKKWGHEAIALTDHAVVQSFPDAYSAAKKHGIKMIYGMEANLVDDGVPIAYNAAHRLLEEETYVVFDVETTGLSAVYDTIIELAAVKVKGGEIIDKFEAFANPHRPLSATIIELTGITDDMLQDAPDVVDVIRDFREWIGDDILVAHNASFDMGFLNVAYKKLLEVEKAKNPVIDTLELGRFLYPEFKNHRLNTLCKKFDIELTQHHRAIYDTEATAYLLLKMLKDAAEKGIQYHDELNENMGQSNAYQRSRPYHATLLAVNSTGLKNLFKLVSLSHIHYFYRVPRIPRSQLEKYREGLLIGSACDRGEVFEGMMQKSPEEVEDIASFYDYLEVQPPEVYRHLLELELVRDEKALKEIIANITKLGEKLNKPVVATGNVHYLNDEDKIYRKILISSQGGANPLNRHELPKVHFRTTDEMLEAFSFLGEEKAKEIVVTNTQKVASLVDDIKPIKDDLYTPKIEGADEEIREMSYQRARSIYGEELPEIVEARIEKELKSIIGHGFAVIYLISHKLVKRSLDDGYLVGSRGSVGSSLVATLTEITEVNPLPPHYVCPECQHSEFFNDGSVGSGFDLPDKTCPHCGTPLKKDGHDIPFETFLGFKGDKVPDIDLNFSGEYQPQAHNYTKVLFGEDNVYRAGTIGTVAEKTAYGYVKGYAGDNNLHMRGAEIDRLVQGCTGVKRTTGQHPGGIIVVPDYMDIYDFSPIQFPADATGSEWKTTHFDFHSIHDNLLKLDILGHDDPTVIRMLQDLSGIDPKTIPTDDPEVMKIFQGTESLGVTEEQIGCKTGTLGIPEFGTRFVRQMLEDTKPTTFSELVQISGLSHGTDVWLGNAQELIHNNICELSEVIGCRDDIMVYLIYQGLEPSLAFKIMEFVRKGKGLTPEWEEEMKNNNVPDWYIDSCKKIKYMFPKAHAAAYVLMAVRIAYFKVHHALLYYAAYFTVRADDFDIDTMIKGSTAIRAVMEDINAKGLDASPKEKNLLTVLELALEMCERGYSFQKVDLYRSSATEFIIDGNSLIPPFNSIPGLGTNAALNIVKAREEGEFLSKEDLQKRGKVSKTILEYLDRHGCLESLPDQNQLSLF

A short description of test [12]: qHTS Validation Assay to Find Inhibitors of Chronic Active B-Cell Receptor Signaling (AID 485345; active = well fitted curve in the direction sought with a large enough effect in the main read-out, with a control signal flat, not every such curve was filed as active). An outline of the steps:
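TMD8 ABC-DLBCL cells stably carrying doxycycline-inducible IkappaBalpha–green luciferase fusion plus unfused red luciferase; compounds 46 uM to 3 nM, 4 h at 37C with doxycycline. Corrected green/red luminescence ratio normalized to 10 uM MG-132 and basal cell wells; curves fitted.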

Test [13] concerns the target Beta-2 adrenergic receptor (Homo sapiens) (UniProt P07550). The experiment in a line: qHTS validation assay of beta-arrestin-biased ligands of beta2-adrenergic receptor (AID 485366). An outline of the steps:
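Arrestin-recruitment (Tango) reporter: ligand-bound beta2-AR recruits beta-arrestin, releasing tTA, which upregulates luciferase. Titrations of up to 46 microM incubated 18 hr at 37 degrees C before luminescent readout.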

Test [14] is described as follows: Quantitative high throughput screen for delayed death inhibitors of the malarial parasite plastid, 96 hour incubation (AID 488745). Note: nearly all actives have a fitted effect of over 70% in size. Note: potency is the fitted concentration of half-maximal effect. A digest of the protocol: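 Infected erythrocytes were added to compound in Albumax-supplemented RPMI 1640 at 0.1% parasitemia and 2% hematocrit (final), incubated 96 h at 37 C under 5% CO2, then luciferase reagent was added and luminescence measured.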

Test [15] is described as follows: Quantitative high throughput screen for delayed death inhibitors of the malarial parasite plastid, 48 hour incubation (AID 488752). Note: nearly all actives have a fitted effect of over 65% in size. Note: potency is the fitted concentration of half-maximal effect. An outline of the steps:
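Readout is firefly luciferase luminescence from a reporter integrated into the parasite genome, with lower signal taken as inhibited growth. Infected red cells (0.1% parasitemia, 2% hematocrit final) are cultured with compound for one 48 h cycle at 37 C.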

Test [16] addresses Ferritin light chain (Equus caballus) (UniProt P02791). The experiment in a line: qHTS Validation Assay for Identification of Novel General Anesthetics (AID 2323). Note: series mostly up to about 77 µM. A digest of the protocol:
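Competitive displacement of profluorescent 1-aminoanthracene (1-AMA, 50% saturated solution in PBS) from 10 uM horse-spleen apoferritin. Compounds incubated 10 min at room temperature; fluorescence read at 380 nm excitation/535 nm emission, normalized to free 1-AMA and complex, fitted with four-parameter Hill equation.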

Test [17] addresses Thioredoxin reductase 1, cytoplasmic (Rattus norvegicus) (UniProt O89049). The experiment in a line: qHTS Assay for Substrates of Mammalian Selenoprotein Thioredoxin Reductase 1 (TrxR1) (AID 488772).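 Note: NADPH fluorescence in the first read after selenite addition and not the 8 min delta; series mostly up to about 57 µM; a drop in NADPH fluorescence below the no-compound background marks a TrxR1 substrate.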 An outline of the steps: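 Quantitative HTS in Tris-HCl buffer at pH 7.5 with EDTA and Tween-20, using rat TrxR1, 400 uM NADPH and 400 uM selenite (final). A fall in initial NADPH fluorescence relative to background marked substrate behaviour.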

A short description of test [18]: qHTS Assay for Identification of Small Molecule Inducers of Hypoxia Response (AID 2120; active = well fitted curve in the direction sought with a large enough effect in the signal ratio, with a control signal flat, not every such curve was filed as active; the % refers to the signal ratio). An outline of the steps: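 ME-180 HRE-bla cells plated in Opti-MEM/0.5% dialyzed FBS, rested 4-5 h, then dosed with compound titrations by pin tool. After 17 h at 37 degrees C, CCF4 dye loaded 2.5 h at RT; 460/530 nm ratio gave %Activity and AC50.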
Test [19] addresses RecQ-like DNA helicase BLM (Homo sapiens) (UniProt P54132). Put plainly: qHTS Validation Assay for Inhibitors of Bloom's syndrome helicase (BLM) (AID 2364). An outline of the steps: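 50 nM BLM preincubated 15 min at room temperature with compound in pH 8.0 Tris buffer containing 2.5 ug/ml poly(dI-dC); started with 200 nM TAMRA/BHQ-2 forked duplex and 2 mM ATP (final). Unwinding read as TAMRA fluorescence increase, two reads 2 h apart.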

The target of test [20] is ATP-dependent 6-phosphofructokinase (Trypanosoma brucei brucei) (UniProt O15648). Put plainly: qHTS Validation Assay to Find Inhibitors of T. brucei phosphofructokinase (AID 485368). A digest of the protocol: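 Steps: substrate mix (0.5 mM F6P, 0.1 mM ATP, MgCl2, TEA pH 8.0); compound; 1.25 nM T. brucei PFK; 45 min RT; ATP depletion 10 min; ADP-to-ATP detection 10 min; luminescence read; curve fitting and classification.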
Chain of ATP-dependent 6-phosphofructokinase (Trypanosoma brucei brucei) (O15648 whole entry, looked up): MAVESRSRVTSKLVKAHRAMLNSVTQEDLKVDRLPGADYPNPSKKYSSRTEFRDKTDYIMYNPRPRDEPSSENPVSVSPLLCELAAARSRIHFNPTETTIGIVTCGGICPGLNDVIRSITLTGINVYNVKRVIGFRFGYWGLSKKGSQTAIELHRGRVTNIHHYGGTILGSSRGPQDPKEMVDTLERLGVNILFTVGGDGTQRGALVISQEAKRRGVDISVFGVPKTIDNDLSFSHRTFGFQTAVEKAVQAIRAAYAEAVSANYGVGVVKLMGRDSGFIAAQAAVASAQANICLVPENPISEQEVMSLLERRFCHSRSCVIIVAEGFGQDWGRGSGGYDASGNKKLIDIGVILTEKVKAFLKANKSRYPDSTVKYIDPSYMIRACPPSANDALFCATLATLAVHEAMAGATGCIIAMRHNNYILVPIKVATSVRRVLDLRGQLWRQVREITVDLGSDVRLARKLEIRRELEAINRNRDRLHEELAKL

Chain of ATP-dependent DNA helicase Q1 (Homo sapiens) (P46063 whole entry, looked up): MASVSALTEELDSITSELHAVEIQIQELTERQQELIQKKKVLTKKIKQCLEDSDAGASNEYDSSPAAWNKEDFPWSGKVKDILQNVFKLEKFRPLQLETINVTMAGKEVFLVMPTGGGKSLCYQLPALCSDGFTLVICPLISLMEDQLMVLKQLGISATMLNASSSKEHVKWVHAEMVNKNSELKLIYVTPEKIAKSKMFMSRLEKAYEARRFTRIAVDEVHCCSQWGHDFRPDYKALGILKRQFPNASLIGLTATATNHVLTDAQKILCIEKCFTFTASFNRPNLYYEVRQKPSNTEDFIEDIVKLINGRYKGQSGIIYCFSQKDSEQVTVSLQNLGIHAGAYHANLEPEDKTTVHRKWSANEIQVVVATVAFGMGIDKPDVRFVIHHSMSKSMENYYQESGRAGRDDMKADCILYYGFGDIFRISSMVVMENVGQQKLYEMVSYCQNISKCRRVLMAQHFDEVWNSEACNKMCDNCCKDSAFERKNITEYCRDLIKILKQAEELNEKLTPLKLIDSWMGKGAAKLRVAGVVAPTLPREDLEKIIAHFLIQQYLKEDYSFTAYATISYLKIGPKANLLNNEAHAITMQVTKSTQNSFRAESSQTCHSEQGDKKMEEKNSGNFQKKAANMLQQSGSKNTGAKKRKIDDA
Chain of Thioredoxin reductase 1, cytoplasmic (Rattus norvegicus) (O89049 whole entry, looked up): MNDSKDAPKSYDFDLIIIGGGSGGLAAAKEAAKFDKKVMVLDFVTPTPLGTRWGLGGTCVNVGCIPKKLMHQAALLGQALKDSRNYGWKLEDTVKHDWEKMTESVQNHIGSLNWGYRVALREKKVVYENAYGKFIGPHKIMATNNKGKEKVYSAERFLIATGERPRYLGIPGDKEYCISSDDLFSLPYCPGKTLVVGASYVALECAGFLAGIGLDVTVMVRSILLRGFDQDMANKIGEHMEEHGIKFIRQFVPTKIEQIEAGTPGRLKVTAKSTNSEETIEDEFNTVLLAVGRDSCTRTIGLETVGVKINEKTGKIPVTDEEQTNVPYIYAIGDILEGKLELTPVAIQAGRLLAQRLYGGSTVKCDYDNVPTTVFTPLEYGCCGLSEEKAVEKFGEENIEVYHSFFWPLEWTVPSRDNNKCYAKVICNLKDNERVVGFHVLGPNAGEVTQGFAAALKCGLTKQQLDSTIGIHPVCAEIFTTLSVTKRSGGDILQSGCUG
Chain of Beta-2 adrenergic receptor (Homo sapiens) (P07550 whole entry, looked up): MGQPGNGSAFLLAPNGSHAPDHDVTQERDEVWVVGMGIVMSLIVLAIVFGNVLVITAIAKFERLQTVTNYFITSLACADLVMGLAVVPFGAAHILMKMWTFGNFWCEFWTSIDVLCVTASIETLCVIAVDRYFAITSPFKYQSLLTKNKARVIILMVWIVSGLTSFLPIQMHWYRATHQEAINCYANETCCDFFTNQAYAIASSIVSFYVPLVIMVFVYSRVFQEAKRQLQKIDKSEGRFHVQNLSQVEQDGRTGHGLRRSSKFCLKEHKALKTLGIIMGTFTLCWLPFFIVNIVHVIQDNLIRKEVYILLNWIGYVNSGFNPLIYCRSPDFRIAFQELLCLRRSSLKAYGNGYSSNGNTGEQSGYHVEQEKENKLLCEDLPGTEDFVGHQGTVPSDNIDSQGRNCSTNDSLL
Chain of Ubiquitin carboxyl-terminal hydrolase 2 (Homo sapiens) (O75604 whole entry, looked up): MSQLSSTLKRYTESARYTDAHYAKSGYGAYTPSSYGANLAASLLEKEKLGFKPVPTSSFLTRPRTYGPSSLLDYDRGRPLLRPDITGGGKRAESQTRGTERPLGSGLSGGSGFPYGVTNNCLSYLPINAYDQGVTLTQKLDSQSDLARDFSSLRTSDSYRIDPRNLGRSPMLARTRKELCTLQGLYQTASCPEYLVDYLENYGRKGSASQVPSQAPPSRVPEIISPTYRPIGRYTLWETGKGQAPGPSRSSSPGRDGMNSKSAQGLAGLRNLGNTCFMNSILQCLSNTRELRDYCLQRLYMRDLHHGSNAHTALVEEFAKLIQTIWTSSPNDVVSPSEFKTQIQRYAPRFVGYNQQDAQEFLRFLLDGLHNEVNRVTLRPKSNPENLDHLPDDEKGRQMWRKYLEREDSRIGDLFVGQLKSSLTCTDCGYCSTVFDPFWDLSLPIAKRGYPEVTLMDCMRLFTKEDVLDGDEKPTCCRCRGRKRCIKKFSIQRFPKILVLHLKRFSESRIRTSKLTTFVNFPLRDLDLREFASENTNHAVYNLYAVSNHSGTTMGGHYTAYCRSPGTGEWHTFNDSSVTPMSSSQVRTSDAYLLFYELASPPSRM
Chain of Ferritin light chain (Equus caballus) (P02791 2-175 limits assumed): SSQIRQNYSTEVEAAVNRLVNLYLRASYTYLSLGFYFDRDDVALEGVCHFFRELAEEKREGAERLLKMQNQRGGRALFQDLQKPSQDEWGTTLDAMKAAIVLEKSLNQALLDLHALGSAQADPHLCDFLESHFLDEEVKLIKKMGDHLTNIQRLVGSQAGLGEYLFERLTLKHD

Regarding `Nc1nc(N)c2nc(CNc3ccc(C(=O)NC(CCC(=O)O)C(=O)O)cc3)cnc2n1` (stereo not drawn), the Potency result in [1], in [2], in test [3], in test [7], in test [9] and in test [14] was “inactive” each time. Also, the Potency result in test [15] was “inactive”. Besides, the compound was classed as inactive in test [4], in [5], in test [6], in test [8], in [10] and in [11]. For the same compound, the compound was called inactive in test [12] and in test [13].

In the case of `CCN1CCCC1CNC(=O)c1cc(S(N)(=O)=O)ccc1OC` (stereo not drawn), the Potency entry in test [1], in [2], in [3], in [7], in test [9] and in test [14] was “inactive” in each case. Also, in test [15], the Potency result is “inactive”. In addition, the result in [4], in [16], in [5], in test [6], in test [8] and in test [10] was inactive. The compound was classed as inactive in [11], in test [12], in [13] and in test [17].

Turning to `CC1CC2C3CCC4=CC(=O)C=C[C@]4(C)[C@@]3(F)[C@@H](O)C[C@]2(C)[C@@]1(O)C(=O)CO` (stereo partly drawn), the outcome in test [6], in [8], in test [10], in test [11], in test [13] and in [17] was inactive. Further, the Potency result in test [7] and in test [9] was “inactive” in each case.

For the compound `Cc1noc(NS(=O)(=O)c2ccc(N)cc2)c1C`, the result in [18] was inactive.

For the compound `COc1cc2ncnc(Nc3cccc(Cl)c3)c2cc1OC`, the Potency in [2] was 7.94 µM (active); in [3], 10 µM (active); in [14], 3.29 µM (active); in test [15], 2.62 µM (active). For the same compound, the outcome in test [16], in test [5], in [6], in test [8], in test [10] and in [11] was inactive. Also, the outcome in [13] and in test [17] was inactive. The Potency entry in [7] and in test [9] was “inactive” in each case.

For `CC(C)NCC(O)c1ccc(NS(C)(=O)=O)cc1` (stereo not drawn), the Potency entry in [1], in [3], in test [7], in test [9] and in [15] was “inactive” each time. The result in test [4], in [16], in test [5], in test [6], in test [8] and in [10] was inactive. The compound was classed as inactive in test [11], in test [12] and in [17].

As to `NC(=O)c1cccc(N)c1`, the Potency result in [1], in test [2], in test [3], in test [7], in [9] and in test [14] was “inactive” throughout. Besides, the Potency entry in [15] was “inactive”. Also, the compound was called inactive in [16], in [5], in test [19], in test [6], in test [8] and in [10]. Also, the compound was classed as inactive in test [11], in test [12], in test [13] and in [17].

As for `CC(=O)Oc1ccccc1C(=O)Nc1ncc([N+](=O)[O-])s1`, in test [18], the call was inactive.

As for `CCN(CC)CCn1c(=O)c(Cc2ccc(OC)cc2)nc2ccccc21`, the compound was classed as inactive in [6], in test [8], in test [10], in [11], in test [13] and in test [17]. Further, the Potency entry in test [7], in test [9] and in [20] was “inactive” throughout.

Consider `CC(C)(C)NC(=O)[C@H]1CC[C@H]2[C@@H]3CC[C@H]4NC(=O)C=C[C@]4(C)[C@H]3CC[C@]12C`, for which the Potency entry in test [1], in test [14] and in [15] was “inactive” throughout. Further, in test [2], the Potency is 10 µM (active). Moreover, the result in test [16] and in test [5] was inactive.

For `CCN(CC)CC#CCOC(=O)C(O)(c1ccccc1)C1CCCCC1` (stereo not drawn), the Potency in test [1] was 8.91 µM (active); in [2], 2.24 µM (active); in [3], 8.91 µM (active). Besides, the call in [5], in test [19], in test [6], in [8], in [10] and in test [11] was inactive. Besides, the result in [12], in test [13] and in test [17] was inactive. Also, the Potency result in [7], in test [9], in [20] and in test [14] was “inactive” each time.
